Assay [1] relates to Zika virus NS2B-NS3 protease (unlinked complex). As to the kind of experiment: Primary screen GU Rhodamine qHTS for Zika virus inhibitors: Unlinked NS2B-NS3 protease assay (AID 1347159). Note: nearly all actives have a fitted effect of over 60% in size. Particulars: Recombinant ZIKV NS2B-NS3 protease, Rhodamine110 substrate fluorescence; series mostly up to 107 µM. An outline of the steps: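 Enzyme 25 nM in Tris-HCl pH 8.0 + 0.01% Tween 20; compounds up to 114 microM, 15 min RT dark; + Rhod110 substrate 1.5 microM; read t0 and 15 min; delta fluorescence → % inhibition → 4-parameter Hill fit.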
Background: In qHTS, concentration-response curves come from the screen itself.

Assay [2] relates to Zika virus NS2B-NS3 protease (linked construct). The assay can be described thus: Primary screen NINDS Rhodamine qHTS for Zika virus inhibitors (AID 1347160). Note: nearly all actives have a fitted effect of over 55% in size. Particulars: purified NS2B-NS3 protease, Rhodamine110 substrate fluorescence; series mostly up to 57.1 µM. Summed up: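 Enzyme (25 nM, linked NS2B-NS3) was preincubated 15 min with compound in 10 mM Tris-HCl pH 8.0, 0.01% Tween 20. Rhodamine110 substrate (1.5 microM) was then added and fluorescence read at start and after 15 min.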

Records with an inconclusive call do not appear. Where a call stands in place of a potency, no number is given. The source made the active and inactive calls. Calls come from the whole dose curve; as a rule, active = well fitted inhibition curve with a large enough effect; inconclusive = small, poorly fitted or top-dose-only effect; inactive = no such curve, though single readings can be large or run the other way.

For the molecule `C[C@@H]1CCCN1CCc1cc2cc(-c3ccc(C#N)cc3)ccc2o1`, the Potency result in assay [1] and in assay [2] was “inactive” throughout.
As to `COC(=O)CC1OC(C)C2=C(O)c3c(O)cccc3C(=O)C23OC13` (stereo unspecified), the Potency result in assay [1] and in assay [2] was “inactive” in each case.
As for `CCOC(=O)C1(CCOc2ccccc2)CCN(Cc2ccc(O)c(Cl)c2)CC1`, the Potency result in assay [1] and in assay [2] was “inactive” in each case.
`Clc1ncoc1-c1c[nH]c2ccccc12`: the Potency entry in assay [1] and in assay [2] was “inactive” in each case.
As to `O=C(NCC1(N2CCN(c3ccccc3)CC2)CCOCC1)c1cccnc1Sc1ccccc1`, the Potency result in assay [1] and in assay [2] was “inactive” in each case.
In the case of `CC(=O)c1ccc2c(c1)[C@H](NC(=O)c1ccc(F)c(Cl)c1)[C@H](O)C(C)(C)O2`, the Potency entry in assay [1] and in assay [2] was “inactive” throughout.
With `O=c1[nH]c2ccc(C#CCN3CCC(Cc4ccccc4)CC3)cc2[nH]1`, the Potency result in assay [1] and in assay [2] was “inactive” each time.
For the molecule `Cc1cc(C)c(S(=O)(=O)n2cc(C)cc2C)c(C)c1`, the Potency result in assay [1] and in assay [2] was “inactive” throughout.
In the case of `O=C(NO)c1ccc(CC(=O)N(CCO)c2ccccc2)cc1`, the Potency entry in assay [1] and in assay [2] was “inactive” each time.
In the case of `CC(C)c1ccc(NC(=O)Cn2cnc3c2c(=O)n(C)c(=O)n3C)cc1`, the Potency result in assay [1] and in assay [2] was “inactive” each time.
As for `CC(=O)O[C@H]1C[C@@](O)(C(C)C)[C@@H]2[C@@H](OC(=O)c3ccc(O)cc3)CC(C)=CC[C@@]12C`, the Potency entry in assay [1] and in assay [2] was “inactive” each time.
Consider `O=C(CSc1nc2ccccc2c(=O)n1-c1ccccc1)Nc1ccc2c(c1)CCC2`, for which the Potency entry in assay [1] and in assay [2] was “inactive” each time.
As for `C=CC(=O)N1CCCN(c2cc(NCCC(=O)O)nc(-c3ccccn3)n2)CC1`, the Potency result in assay [1] and in assay [2] was “inactive” throughout.
With `O=C(Nc1ccc(C(F)(F)F)cn1)N1CCN(c2ncccc2C(F)(F)F)CC1`, the Potency entry in assay [1] and in assay [2] was “inactive” throughout.
Take `O=C(/C=C/c1ccccc1O)O[C@@H]1O[C@H](CO)[C@@H](O)[C@H](O)[C@H]1O`: the Potency entry in assay [1] and in assay [2] was “inactive” throughout.
`Cc1ccccc1CN1CCn2c1nc1c(c2=O)CN(Cc2ccccc2)CC1`: the Potency result in assay [1] and in assay [2] was “inactive” in each case.
With `CC(C)=C[C@@H]1[C@H](CO[C@@H]2O[C@H](CO)[C@@H](O)[C@H](O)[C@H]2O)C1(C)C`, the Potency result in assay [1] and in assay [2] was “inactive” in each case.
On to `CC(C)(C)NC(=O)[C@H]1CC[C@H]2[C@@H]3CC[C@H]4NC(=O)CC[C@]4(C)[C@H]3CC[C@]12C`, for which the Potency result in assay [1] and in assay [2] was “inactive” throughout.
Turning to `NCC(CNc1nc(Nc2cccc(NC(=O)N3CCCC3)c2)ncc1I)C(=O)c1cccs1` (stereo unspecified), the Potency result in assay [1] and in assay [2] was “inactive” throughout.
`Fc1ccc(CN2CCC(Nc3ccc(C(F)(F)F)nn3)CC2)cc1F`: the Potency entry in assay [1] and in assay [2] was “inactive” in each case.
`COc1ccc2c(c1)C(C(=O)N(Cc1ccc(N(C)C)cc1)c1ccc(C(C)C)cc1)CCC2` (stereo unspecified): the Potency entry in assay [1] and in assay [2] was “inactive” in each case.
Regarding `Cc1cc(F)ccc1-c1nc(NCCN=C(N)NC#N)nc2c1ccc(=O)n2-c1c(F)cccc1F`, the Potency result in assay [1] and in assay [2] was “inactive” in each case.
`O=C(Nc1nnc(-c2ccc3c(c2)OCCO3)o1)C1CCCCC1`: the Potency result in assay [1] and in assay [2] was “inactive” each time.
With `CC(=O)NC(C(=O)O[C@H]1CCC(C)(C)[C@@H]2CC=C3C(=O)OCC3(O)[C@@]12C)C(C)C` (stereo partly specified), the Potency result in assay [1] and in assay [2] was “inactive” in each case.
`C#CCCCn1cc(-c2cccc3c2N[C@H](C)CC(=O)N3)cn1`: the Potency entry in assay [1] and in assay [2] was “inactive” in each case.
For the molecule `Fc1ccc(-c2nc(-c3c(F)cccc3F)[nH]c2-c2ccncc2)cc1`, the Potency entry in assay [1] and in assay [2] was “inactive” in each case.
Regarding `COc1cccc(-c2cc(F)ccc2C2Cc3nc(N)nc(C)c3C(=O)N2)n1` (stereo unspecified), the Potency result in assay [1] and in assay [2] was “inactive” each time.
In the case of `O[C@@](Cc1ncc(CC2(C(F)(F)F)CC2)[nH]1)(c1ccc(-n2cccn2)cc1)C(F)(F)F`, the Potency entry in assay [1] and in assay [2] was “inactive” each time.
`Cc1nc(Nc2ccc(F)cc2)nc(N2CCc3ccccc3C2C)c1C` (stereo unspecified): the Potency result in assay [1] and in assay [2] was “inactive” in each case.
As for `O=C(Nc1ccnc(NC(=O)C2CC2)c1)c1c(Cl)cccc1Cl`, the Potency entry in assay [1] and in assay [2] was “inactive” in each case.
With `CC(=O)OC1C(=O)C2C3OCC4=C3[C@@](C)(CC[C@@H]4O)CC[C@]2(C)[C@H]1C(C)C` (stereo partly specified), the Potency entry in assay [1] and in assay [2] was “inactive” throughout.
Regarding `O=C(NNc1nc2cc(F)ccc2n2cccc12)c1cnccn1`, the Potency entry in assay [1] and in assay [2] was “inactive” in each case.
On to `COC1=CC(=O)C=C(C)C12Oc1c(Cl)c(OC)cc(OC)c1C2=O` (stereo unspecified), for which the Potency entry in assay [1] and in assay [2] was “inactive” in each case.
As for `O=C(Nc1ccc(N(Cc2ccsc2)C(=O)Cn2nnc3ccccc32)cc1)C1CC1`, the Potency entry in assay [1] and in assay [2] was “inactive” in each case.
For the molecule `COC1CC(=O)C23C(=O)NC(Cc4c[nH]c5ccccc45)C2C(C)C2(C)OC2C3/C=C/CC(C)CC1O` (stereo unspecified), the Potency entry in assay [1] and in assay [2] was “inactive” throughout.
On to `COC(=O)C1=CO[C@@H](O[C@@H]2O[C@H](CO)[C@@H](O)[C@H](O)[C@H]2O)[C@H]2[C@@H]1C=C[C@]21C=C([C@H](C)OC(=O)/C=C/c2ccc(O)cc2)C(=O)O1`, for which the Potency entry in assay [1] and in assay [2] was “inactive” throughout.
As to `CCCCC1CCC(c2nc(-c3ccncc3)no2)CC1` (stereo unspecified), the Potency entry in assay [1] and in assay [2] was “inactive” in each case.
For `COc1ccc(-c2cc3onc(-c4ccncc4)c3c(=O)n2C)cc1`, the Potency entry in assay [1] and in assay [2] was “inactive” in each case.

For the origin of these results see PubChem BioAssay (NCATS).
